# Reference: ChEMBL document CHEMBL3988442, “University of Dundee, Small-Polar-MMV Screening Library” (2021)
# Hit rate of the full screen: of about 66,000 compounds, about 960 (1.5%) showed an effect of 50% or more. Shown is part of a subset that was picked to be rich in strong results.
# Tested on: Trypanosoma brucei
# Assay: Trypanosoma brucei 72 hour study
# Format: functional, organism-based
# Set-up: scale not given: in the data most compounds retested in dose-response had high values
structure (smiles),measurement,setting,value
CN(Cc1ccc2c(c1)OCCO2)Cc1nc2c(cnn2C)c(=O)[nH]1,Percent Effect,"30.3 µM, […]",4.999%
CS(=O)(=O)N1CCO[C@@H]2CCN(Cc3ccncc3)CC[C@H]21.O=C(O)C(F)(F)F.O=C(O)C(F)(F)F,Percent Effect,"30.3 µM, […]",-50.12%
COc1ccc(Cl)cc1S(=O)(=O)N1C[C@@H]2CC[C@H](C1)N(C)C2=O,Percent Effect,"30 µM, 30.03 µM",12.03%
O=C(O)C(F)(F)F.O=c1ccc2c(n1CC1CCOCC1)CCN(Cc1ccoc1)CC2,Percent Effect,"30 µM, 30.03 µM",-13.76%
COCCNC(=O)[C@H]1CN(Cc2cccs2)C[C@H]2OCC[C@@H]12.O=C(O)C(F)(F)F,Percent Effect,"30 µM, 30.03 µM",-47.27%
Cc1ccc(CN2C[C@@H]3CCCO[C@@H]3[C@H](N(C)Cc3ccco3)C2)s1.O=C(O)C(F)(F)F.O=C(O)C(F)(F)F,Percent Effect,"30 µM, 30.03 µM",26.16%
COCCN1CCOCC12CCN(c1cnccn1)CC2.O=C(O)C(F)(F)F,Percent Effect,"30.3 µM, […]",-82.27%
Cn1c(C2CC2)nc2c1CCN(CCOc1ccccc1C#N)C2,Percent Effect,"30.3 µM, […]",73.03%
same,Percent Effect,"10 mM, 10 mM as filed; unlikely as a test dose",81.28%
Cn1c(C2CC2)nc2c1CCN(CCOc1cccc(F)c1)C2,Percent Effect,"30.3 µM, […]",33.25%
same,Percent Effect,"10 mM, 10 mM as filed; unlikely as a test dose",-49.38%
Cn1c(C2CC2)nc2c1CCN(CCOc1ccc(C#N)cc1)C2,Percent Effect,"30 µM, 30.03 µM",41.84%
Cc1cc(CN2CCN(C(=O)NC(C)Cn3ccnc3)CC2)on1 (stereo not drawn),Percent Effect,"30.3 µM, […]",-36.86%
O=C(N1CCCO1)[C@@]12CCO[C@@H]1CCN(C1CCCCC1)C2.O=C(O)C(F)(F)F,Percent Effect,"30 µM, 30.03 µM",51.2%
O=C(N1CCOCC1)[C@@]12CCO[C@@H]1CCN(C1CCC1)C2.O=C(O)C(F)(F)F,Percent Effect,"30 µM, 30.03 µM",-13.96%
O=C(N1CCOCC1)[C@@]12CCO[C@@H]1CCN(C1CCCCC1)C2.O=C(O)C(F)(F)F,Percent Effect,"30 µM, 30.03 µM",-10.39%
Cc1nnn2c1COC(CNCc1nccs1)C2.O=C(O)C(F)(F)F (stereo not drawn),Percent Effect,"30 µM, 30.03 µM",2.897%
Cc1cnn(CCNCC(O)COc2cc(Cl)ccc2Cl)c1 (stereo not drawn),Percent Effect,10 µM,13.76%
O=C(NCCO)C1(Cc2ccccc2-c2ccncc2)CCOCC1,Percent Effect,"30.3 µM, […]",-12.36%
CC(C)NC(=O)C1(Cc2ccccc2-c2cncnc2)CCCNC1 (stereo not drawn),Percent Effect,"30.3 µM, […]",-17.52%
CC(C)CNC(=O)C1(Cc2ccccc2-c2cccs2)CCNC1 (stereo not drawn),Percent Effect,"30.3 µM, […]",100.9%
CC(C)NC(=O)C1(Cc2ccccc2-c2cccs2)CCNC1 (stereo not drawn),Percent Effect,"30.3 µM, […]",100.3%
CC(C)NC(=O)C1(Cc2ccccc2-c2ccccc2)CCCNC1 (stereo not drawn),Percent Effect,"30.3 µM, […]",-11.23%
CC(C)CNC(=O)C1(Cc2ccccc2-c2ccccc2)CCNC1 (stereo not drawn),Percent Effect,"30.3 µM, […]",-113.5%
O=C(NC1CC1)C1(Cc2ccccc2-c2ccncc2)CCOCC1,Percent Effect,"30.3 µM, […]",-2.257%
Cl.O=C(N1CCCC1)C1(Cc2ccc(-c3cccs3)cc2)CCNC1 (stereo not drawn),Percent Effect,"30.3 µM, […]",100.9%
Cl.O=C(O)C1(Cc2cccc(-c3cccs3)c2)CCCNC1 (stereo not drawn),Percent Effect,"30.3 µM, […]",-23.63%
NC(=O)C1(Cc2ccccc2-c2cncnc2)CCCNC1 (stereo not drawn),Percent Effect,"30.3 µM, […]",-3.769%
Cl.O=C(O)C1(Cc2ccc(-c3cccs3)cc2)CCNC1 (stereo not drawn),Percent Effect,"30.3 µM, […]",15.36%
Cc1ccc(-c2ccccc2CC2(C(=O)NC(C)C)CCCNC2)cc1 (stereo not drawn),Percent Effect,"30.3 µM, […]",73.8%
COc1ccccc1CN(C)C(=O)CN1CC(n2nc(C)cc2C)C1,Percent Effect,"30 µM, 30.03 µM",35.21%
CCC(NC(=O)C1CCN(S(C)(=O)=O)CC1)c1ccc(OC)cc1 (stereo not drawn),Percent Effect,"30 µM, 30.03 µM",-21.57%
Cl.O=C(NCc1ccccc1F)C1=NOC2(CCNC2)C1 (stereo not drawn),Percent Effect,"30 µM, 30.03 µM",32.02%
O=C(O)C(F)(F)F.O=C(O)C(F)(F)F.c1cncc(OCC2CN(Cc3nccs3)Cc3nccn3C2)c1 (stereo not drawn),Percent Effect,"30.3 µM, […]",-9.916%
CCn1c(CN2CCCC(O)(c3ccc(F)cc3)CC2)cnc1SC.O=C(O)CC(O)(CC(=O)O)C(=O)O (stereo not drawn),Percent Effect,"30.3 µM, […]",-0.3019%
Cc1nn(C)c(C)c1CC(=O)N1CCCN(c2cccnn2)CC1,Percent Effect,"30.3 µM, […]",-5.706%
COc1ccccc1NC(=O)NCCCn1nc2ccccn2c1=O,Percent Effect,"30.3 µM, […]",-15.65%
Cc1cccnc1NC(=O)C(C)Cn1nc(C(F)(F)F)cc1C (stereo not drawn),Percent Effect,"30 µM, 30.03 µM",53.66%
CC(Nc1c(F)cc(C#N)cc1F)c1cccc(S(N)(=O)=O)c1 (stereo not drawn),Percent Effect,"30 µM, 30.03 µM",39.53%
COCCN1CCC2(CC1)CC(NC(=O)CC1CC1)c1ccccc1O2.O=C(O)C(F)(F)F (stereo not drawn),Percent Effect,"30.3 µM, […]",-15.57%
CCN1CCCC(O)(c2nc(C)c(CCOc3ccccc3F)s2)CC1 (stereo not drawn),Percent Effect,"30.3 µM, […]",-7.056%
O=C(CN1CCCCC1)N1CCC(c2cc(=O)n3c(n2)CCCCC3)C1.O=C(O)CC(O)(CC(=O)O)C(=O)O (stereo not drawn),Percent Effect,"30.3 µM, […]",-11%
O=C(Cn1ccc2c(Cl)cccc21)N[C@@H](C(=O)O)c1ccccc1,Percent Effect,"30 µM, 30.03 µM",60.67%
CC(C)N(C)Cc1cnc2n1CCN(C(=O)Cc1ccsc1)C2.O=C(O)C(F)(F)F,Percent Effect,"30 µM, 30.03 µM",-22.47%
CN1CCN(c2nc(-c3cnn(C)c3)cs2)CC1,Percent Effect,"30 µM, 30.03 µM",-14.69%
O=C(Nc1cccc(CN2CCOC2=O)c1)N1CCCCCC1,Percent Effect,"30 µM, 30.03 µM",-56.22%
Cc1cccc(N2CCC3(CCN(C(=O)c4cccnc4)CC3)C2)n1.O=C(O)C(F)(F)F.O=C(O)C(F)(F)F,Percent Effect,"30 µM, 30.03 µM",38.81%
CC(C)CC1CC(=O)Nc2c1cnn2Cc1ccco1 (stereo not drawn),Percent Effect,"30 µM, 30.03 µM",-10.02%
CC1=CC[C@@H]2CN(C(=O)c3ccc(-c4nc[nH]n4)cc3)C[C@@H]2C1,Percent Effect,"30 µM, 30.03 µM",36.48%
Cc1cc2nc(C(C)C)cc(NCCNc3ncccc3C)n2n1,Percent Effect,"30 µM, 30.03 µM",-45.75%
Cc1cnc(N2CCCC3(COCCN(c4nccs4)C3)C2)nc1 (stereo not drawn),Percent Effect,"30.3 µM, […]",-22.75%
CCN(Cc1ccc(C(C)=O)cc1)CC1CCOCC1,Percent Effect,"30 µM, 30.03 µM",98.5%
Cc1ccc(CN(C)C(=O)c2cnsn2)cc1,Percent Effect,"30 µM, 30.03 µM",-21.68%
Cc1noc([C@@]23CCO[C@@H]2CCN(Cc2scnc2C)C3)n1.O=C(O)C(F)(F)F,Percent Effect,"30.3 µM, […]",7.313%
Cc1nc(CCN)cc(N2CCC(O)(c3ccccc3)C2)n1 (stereo not drawn),Percent Effect,"30 µM, 30.03 µM",-28.3%
COc1cccc(Cn2c(C3CCNCC3)cc3cccnc32)c1.Cl,Percent Effect,"30.3 µM, […]",94.63%
CCC1(O)CCCN(c2nc(-c3ccccn3)nc3c2c(C)nn3C)C1 (stereo not drawn),Percent Effect,"30 µM, 30.03 µM",51.81%
Cc1cccc(CN(Cc2ccc(C)o2)C2CC(C)(C)NC(C)(C)C2)n1.O=C(O)CC(O)(CC(=O)O)C(=O)O,Percent Effect,"30.3 µM, […]",14.76%
O=C(CCCn1ccnc1)NC1CCCN(c2ccccc2Cl)C1 (stereo not drawn),Percent Effect,"30 µM, 30.03 µM",-36.7%
Cc1cnc(CN(Cc2ccc(C#N)cc2F)C2CCN(C)C2)o1 (stereo not drawn),Percent Effect,"30 µM, 30.03 µM",-34.7%
O=C(CCSc1ccc(F)cc1)N1CCN(c2cnccn2)CC1,Percent Effect,"30 µM, 30.03 µM",-62.17%
Cc1ccc(S(=O)(=O)Nc2ccc(C)c(C(=O)O)c2)s1,Percent Effect,"30 µM, 30.03 µM",-9.875%
Cc1ccc(S(=O)(=O)NC(=O)c2cc(S(C)(=O)=O)ccc2C)s1,Percent Effect,"30.3 µM, […]",94.94%
Cc1ccc(C(=O)NS(C)(=O)=O)cc1S(C)(=O)=O,Percent Effect,"30 µM, 30.03 µM",7.017%
Cc1ccc(S(C)(=O)=O)cc1C(=O)NS(C)(=O)=O,Percent Effect,"30.3 µM, […]",76.39%
Cc1ccc(S(C)(=O)=O)cc1C(=O)NS(=O)(=O)c1cccs1,Percent Effect,"30.3 µM, […]",-1.699%
Cc1ccc(S(C)(=O)=O)cc1C(=O)NS(=O)(=O)c1ccc(Cl)cc1,Percent Effect,"30.3 µM, […]",-20.93%
Cc1ccc(F)cc1S(=O)(=O)Nc1ccc2c(C(=O)O)c[nH]c2c1,Percent Effect,10 µM,-37.32%
Clc1ccccc1-c1cc(CNc2ncnc3c2CCNCC3)no1,Percent Effect,"30 µM, 30.03 µM",-18.38%
O=C(CCNC(=O)c1cnccn1)Nc1ncc[nH]1,Percent Effect,"30 µM, 30.03 µM",-39.01%
O=C(Nc1cccc2c1CCCC2)c1cccnc1N1CCCNCC1,Percent Effect,"30.3 µM, […]",-17.09%
same,Percent Effect,"10 mM, 10 mM as filed; unlikely as a test dose",-111.4%
CS(=O)(=O)NC[C@]12COC[C@H]1CN(C(=O)C1CCSCC1)C2,Percent Effect,"30.3 µM, […]",-61.89%
CNC(=O)c1cn[nH]c1C1CCN(Cc2ccccc2OC)C1 (stereo not drawn),Percent Effect,"30.3 µM, […]",0.9318%
CC(C)c1nnc(CN2CCCC3(CC2)CN(C)C(=O)O3)o1 (stereo not drawn),Percent Effect,"30 µM, 30.03 µM",-4.839%
CC(C)c1ccc(CC(=O)N2CCCC3(CN(C)C(=O)O3)C2)cc1 (stereo not drawn),Percent Effect,"30.3 µM, […]",-36.52%
CC(C)c1ccc(CN2CCCC3(CC2)CN(C)C(=O)O3)cc1 (stereo not drawn),Percent Effect,"30.3 µM, […]",97.32%
CN(C)C(=O)CO[C@H]1CN(Cc2nccs2)[C@@H]2COC[C@H]12.O=C(O)C(F)(F)F,Percent Effect,"30.3 µM, […]",-75.65%
Cc1cc2nc(C(C)C)cc(N(C)CC3CCCN(CCO)C3)n2n1 (stereo not drawn),Percent Effect,"30.3 µM, […]",9.548%
Cc1nc(CN2CCCC(CCc3ccccc3F)C2)c[nH]1 (stereo not drawn),Percent Effect,"30.3 µM, […]",-5.303%
Cc1nc(CN2CCCC(CCc3c(F)cccc3F)C2)c[nH]1 (stereo not drawn),Percent Effect,"30 µM, 30.03 µM",77.03%
Cc1nc(CN2CCCC(CCc3ccc(F)cc3F)C2)c[nH]1 (stereo not drawn),Percent Effect,"30 µM, 30.03 µM",47.76%
Cc1nc(CN2CCCC(CCc3ccc(F)c(F)c3)C2)c[nH]1 (stereo not drawn),Percent Effect,"30.3 µM, […]",50.38%
Cc1nc(CN2CCCC(CCc3ccccc3C)C2)c[nH]1 (stereo not drawn),Percent Effect,"30.3 µM, […]",-10.1%
Cn1cc(CN2CCCC(CCc3ccc(F)c(F)c3)C2)cn1 (stereo not drawn),Percent Effect,"30 µM, 30.03 µM",-1.052%
CN(C)[C@@H]1CCN(S(=O)(=O)C2CC2)[C@H]1Cc1ccccc1.O=C(O)C(F)(F)F,Percent Effect,"30.3 µM, […]",-33.03%
O=C1CCNc2ncc(-c3ccccc3Cl)cc2CN1C1CC1,Percent Effect,"30.3 µM, […]",10.61%
Cl.O=C(NCc1ccc(Cl)cc1)C1=NOC2(CCNC2)C1 (stereo not drawn),Percent Effect,"30 µM, 30.03 µM",4.958%
Cc1ccc(NC(=O)Nc2c[nH]c(=O)[nH]c2=O)c(C)c1,Percent Effect,"30 µM, 30.03 µM",-29.58%
Cc1cc(CN2CCC3(CC2)COC(COCC2CC2)C3)no1.O=C(O)C(F)(F)F (stereo not drawn),Percent Effect,"30.3 µM, […]",4.372%
Cc1cncc(CN2C[C@@H](O)[C@H](Oc3ccccc3)C2)c1,Percent Effect,"30.3 µM, […]",6.651%
c1ccc(-c2cc(CN3C[C@@H]4CC[C@H](C3)N(CC3CCC3)C4)on2)cc1,Percent Effect,"30 µM, 30.03 µM",58.21%
c1ccc(-c2nnc(CN3C[C@@H]4CC[C@H](C3)N(CC3CCC3)C4)o2)cc1,Percent Effect,"30 µM, 30.03 µM",-46.57%
c1ccc(-c2cc(CN3C[C@@H]4CC[C@H](C3)N(CC3CC3)C4)on2)cc1,Percent Effect,"30 µM, 30.03 µM",-36.61%
O=C(O)C(F)(F)F.O=C(O)C(F)(F)F.O=C(c1n[nH]c2c1CN(C1CCOCC1)CC2)N1CCCC1,Percent Effect,"30.3 µM, […]",-4.414%
CCOc1ccc(N(C)Cc2nnc(C3CC3)o2)cc1,Percent Effect,"30.3 µM, […]",-683%
CCOc1ccc(N(C)Cc2nc(C)c(C)o2)cc1,Percent Effect,"30.3 µM, […]",96.05%
CCOc1ccc(N(C)Cc2nnc(C)o2)cc1,Percent Effect,"30.3 µM, […]",-136.8%
